Data reported in PubChem BioAssay.

Molecular target: Streptavidin (Streptomyces avidinii) (UniProt P22629)
Sequence (P22629 whole entry, looked up): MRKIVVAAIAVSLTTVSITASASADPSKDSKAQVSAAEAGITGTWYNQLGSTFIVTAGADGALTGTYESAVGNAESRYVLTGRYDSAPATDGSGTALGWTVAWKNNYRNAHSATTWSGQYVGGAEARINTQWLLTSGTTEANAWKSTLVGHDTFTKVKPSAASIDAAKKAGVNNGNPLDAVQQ
Experiment: compounds binding control protein streptavidin – biophysical, small-molecule microarray, 635/667 nm fluorescence, artefact control for SMM compound annotation, primary screen (AID 1147);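 further: signal reflects streptavidin binding to arrayed compounds as a control protein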
Settings: higher = more signal
With CC1CC/C=C\[C@H]2OC34C=CCN(c5ccc(Cl)cc5)C(=O)[C@H]3N(CCCCCCO)C(=O)[C@]4(C)C2C(=O)O1 (some centres not stated) the composite z-score was -0.963.
In the case of O=C1C2C=CC(C(O)c3c(F)cccc3Cl)N(Nc3ccc([N+](=O)[O-])cc3)C2C(=O)N1c1ccccc1 (configuration not stated), the composite z-score is reported as 1.26.
[N-]=[N+]=Nc1ccccc1[C@@H]1OC(c2ccc(OCCCO)cc2)=N[C@]1(CCS(=O)(=O)c1ccccc1)C(=O)NCC(O)CO (some centres not stated) gave a composite z-score of 1.54.
C=CC[C@@]1(C(=O)OC)N=C(c2ccc(OCCCO)cc2)O[C@@H]1c1ccccc1N=[N+]=[N-] gave a composite z-score of -0.195.
For COC(=O)[C@@]1(Cc2ccc(OC)cc2)[C@H]2c3cc(C(=O)N4CCCC4)n(CCn4cc([N+](=O)[O-])nc4C)c3C[C@H]2CN1C(=O)c1ccccc1, the composite z-score was 2.22.
For CN1C(=O)C2C(C3CC3)C=C3CN(Cc4cccc(Cl)c4)[C@@H]([C@@H](O)Cc4ccccc4)C3C2C1=O (some centres not stated), the composite z-score was 0.599.
COc1ccccc1CN1C(=O)c2ccccc2[C@](Cc2ccccc2I)(C(=O)NCC(C)C)[C@@H]1c1ccc(CO)cc1 showed a composite z-score of -0.738.

Tested on: not listed separately
Experiment: probe aInhba binding on compound microarray – biochemical, small-molecule microarray, 635/667 nm fluorescence, primary screen (AID 1148);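 further: score merges 667nm spot fluorescence with signal-to-noise for antibody binding to printed compounds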
Settings: higher = more signal
Molecule CCOC(=O)C1=CC[C@@H](c2ccc(OC)cc2)N(S(=O)(=O)c2ccc(C)cc2)[C@H]1c1ccc(C)cc1 has a composite z-score of 0.1.
With CCOC(=O)C[C@H]1[C@H](OC(=O)Cc2ccc3c(c2)OCO3)[C@@H](NC(=O)c2ccc3ccccc3n2)c2cc(OCCCO)ccc2N1C(=O)Cc1ccc(OC)cc1 the composite z-score was -0.101.
Molecule CC(C)(C)N1CC=CC23O[C@@H]4C=CCOC(=O)[C@@H]4[C@H]2C(=O)N(CCO)[C@@H]3C1=O (some centres not stated) has a composite z-score of -0.32.
Molecule CCOC(=O)C1=CC[C@@H](c2ccc(OC)cc2)N(S(=O)(=O)c2ccc(C)cc2)[C@H]1CC has a composite z-score of 0.152.
Work on COc1ccc(NN2C(C(O)c3ccc(I)cc3)C=CC3C(=O)N(C4CCCCC4)C(=O)C32)cc1 (configuration not stated) yielded a composite z-score of 0.253.
Work on C=CCOC(=O)[C@H]1[C@@H]2C(=O)O[C@@H](c3ccccc3)[C@@H](c3ccccc3)N2[C@@H](c2ccc(OCCOC(=O)[C@@H]3C[C@@H]4C(=O)N[C@@H](CCCC[N+](C)(C)C)C(=O)N4[C@@H]3c3ccc(O)cc3)cc2)[C@]12C(=O)Nc1ccc(I)cc12 yielded a composite z-score of 0.632.
For Cc1ccc(S[C@]2(C(=O)NCc3ccccc3)CC(=O)N(Cc3ccccc3C(F)(F)F)[C@@H]2c2ccc(CO)cc2)cc1, the composite z-score was 0.0391.
In the case of CC(C)=CCCC(C)=CC(O)C1C=CC2C(=O)NC(=O)C2N1Nc1ccccn1 (configuration not stated), the composite z-score is reported as -0.154.
With O=C1O[C@H](c2ccccc2)[C@H](c2ccccc2)N2[C@H]1[C@@H](C(=O)O)[C@]1(C(=O)Nc3ccc(C#CCCO)cc31)[C@H]2c1ccc(OCCO)cc1 the composite z-score was 0.0082.
In the case of C=CCN1C(=O)[C@@]2(O[C@@H](CCn3cc([C@H](O)c4ccccc4)nn3)[C@H]([Si](C)(C)c3ccc(OC)cc3)[C@H]2C)c2cc(N3C(=O)c4cccc5cccc3c45)ccc21, the composite z-score is reported as -0.128.
NC(=O)NCC#Cc1ccc2c(c1)[C@]1(C(=O)N2)[C@H](c2ccc(OCCO)cc2)N2[C@H](c3ccccc3)[C@H](c3ccccc3)OC(=O)[C@H]2[C@@H]1C(=O)O gave a composite z-score of -0.128.
For CO[C@H]1O[C@H](CO)[C@@H](OC(=O)Nc2ccc3c(c2)OCO3)[C@H](OC(=O)Nc2ccccc2-c2ccccc2)[C@H]1OC(=O)Nc1ccccc1-c1ccccc1, the composite z-score was 0.196.
Work on CC1CC/C=C\[C@H]2OC34C=CCN(c5ccc6ccccc6c5)C(=O)[C@H]3N(C(C)CO)C(=O)[C@@H]4C2C(=O)O1 (some centres not stated) yielded a composite z-score of -0.0933.
For COC(=O)[C@@]1(Cc2ccc(OC)cc2)[C@H]2c3cc(C(=O)N4CCCC4)n(Cc4ccc(C(F)(F)F)nc4)c3C[C@H]2CN1C(=O)c1ccccc1, the composite z-score was 0.225.
In the case of Cc1ccc(C(C)CC(O)C2C=CC3C(=O)N(C)C(=O)C3N2Nc2ccccc2)o1 (configuration not stated), the composite z-score is reported as 0.0588.
In the case of C=CC[C@@]1(C(=O)N(C)C)N=C(c2ccc(OCCCO)cc2)O[C@@H]1c1ccccc1CN=[N+]=[N-], the composite z-score is reported as 0.143.
In the case of COC(=O)[C@@]1(Cc2ccccc2)[C@H]2c3cc(C(=O)N4CCCC4)n(Cc4ccc(OC)c(OC)c4)c3C[C@H]2CN1C(=O)c1ccccc1, the composite z-score is reported as 0.715.
For N#Cc1ccc(NN2C(C(O)C3CC=CCC3)C=CC3C(=O)N(c4ccccc4)C(=O)C32)cc1 (configuration not stated), the composite z-score was -0.0131.
For C=C(C)[C@@H]1CC=C(C(O)C2C=CC3C(=O)N(c4ccccc4)C(=O)C3N2Nc2ccc([N+](=O)[O-])cc2)CC1 (some centres not stated), the composite z-score was 0.19.
COc1ccc([Si](C)(C)[C@H]2[C@H](CCO)O[C@@]3(C(=O)N(Cc4cccc(N(C=O)c5ccccc5)c4)c4ccccc43)[C@@H]2C)cc1 gave a composite z-score of -0.018.
